The values below come from the supplement of paper PMC11417369.

Whole data set: some 25,000 sequences, median “ln(normalized median fluorescence intensity)” near 6.7, cut for the highest 2% near 10. For the sample, the highest values were picked, then their nearest neighbours and some sequences at random.

The assay deals with PfHDP1 homeodomain (GST-tagged). Put plainly: gcPBM binding intensity (ln(normalized median fluorescence intensity)); higher = stronger DNA binding. Put shortly:
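Binding intensity is the highest Masliner-normalised natural-log median intensity over replicate spots in either probe orientation. To obtain it, GST-tagged P. falciparum DNA-binding domains made in E. coli were incubated for 1 h on an Agilent 4 × 180k array of primer-extended double-stranded 36-bp intergenic genomic probes plus negative controls. Detection used Alexa488 anti-GST antibody with scanning at 488 nm.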
In the case of “AAAAAAAAAAGAAACACACACATATATATATATAAT [CACACA_site5052]”, the “gcPBM binding intensity (ln)” value came to 6.7.

As to “TTAAACTTGTTTTGGATGCACTATATAATTCATTTT [GTGCAC_site9549]”, the “gcPBM binding intensity (ln)” value was 7.2.

Take “TTTTTCTTAAAAAATTGTACACATATATATATATAT [XGTACX_site542]”: the “gcPBM binding intensity (ln)” value worked out at 9.21.

Regarding “TAAGAAATAAATAGTACACACATAGACACCCACCCA [CACACA_site8429]”, the “gcPBM binding intensity (ln)” value was 7.64.

Turning to “GCATATGTTTATTGCACACACCAAAAAGAAAACATA [CACACA_site4384]”, the “gcPBM binding intensity (ln)” value is 10.5.

With “TCTTGTTCGCCCTATTGTACAAACATATATTGTGAT [XGTACX_site2884]”, the “gcPBM binding intensity (ln)” value amounted to 7.27.

“TTTTTTTTTAATCATGCACACTGTTAAAAGAATAAA [CACACA_site4817]”: the “gcPBM binding intensity (ln)” value turned out to be 8.29.

In the case of “TTTTCATATTATAGTGCACACAAAAATATATATATG [CACACA_site8929]”, the “gcPBM binding intensity (ln)” value was found to be 10.3.

Turning to “AATATGAAATATATTACACACATTTATATGTTGAAA [CACACA_site1427]”, the “gcPBM binding intensity (ln)” value was 6.31.

“TTTTAATTATATTATGCACACACAATTGGAAAAAAA [CACACA_site8598]”: the “gcPBM binding intensity (ln)” value was 10.2.

On to “AATTAACAAAGACACACACACACACGCACAAAAAAA [CACACA_site6388]”, for which the “gcPBM binding intensity (ln)” value amounted to 7.33.

For “TATAATAATAATTATACATGCATGAATATTTATATG [TGCATGCA_site811]”, the “gcPBM binding intensity (ln)” value amounted to 6.46.

Consider “ACCCAATTTTTTAGTACACACATATAAATATATAAA [CACACA_site4944]”, for which the “gcPBM binding intensity (ln)” value came out at 6.86.

Turning to “GTTTACTAATATTGCACACGAATATGAAAAAGAGAA [CACACA_site2897]”, the “gcPBM binding intensity (ln)” value worked out at 10.6.

Consider “GTGCATATATGATATACACACAATATAATAGTATGT [CACACA_site2460]”, for which the “gcPBM binding intensity (ln)” value is 7.18.

For “TATATTTAGAATACAATCTTAAAGTTGAAATAAAAT [CACACA_negctrl_site1292]”, the “gcPBM binding intensity (ln)” value is 6.03.

For the sequence TATAAATGTATACAAGTGCATATTATTCACACATAA, the “gcPBM binding intensity (ln)” value is 8.59.

In the case of “AATTGTTAATGGTACGAACACACATATAAAGATGCA [CACACA_site2043]”, the “gcPBM binding intensity (ln)” value was found to be 6.76.

For TATATATATATATATGTGCACATATTTATATGTTTT, the “gcPBM binding intensity (ln)” value is 10.3.

“TTTATGCACGCGTGCACACACATATGAAAAAAGGTA [CACACA_site3315]”: the “gcPBM binding intensity (ln)” value came out at 11.

Take “ATATTTTTATATAATGAACACACATATTATATCATT [CACACA_site8446]”: the “gcPBM binding intensity (ln)” value was found to be 6.22.

Consider “AAGTTTAAAGGAATTACACAAACAAGCAAATATATA [CACACA_negctrl_site857]”, for which the “gcPBM binding intensity (ln)” value was 6.92.

For the sequence “TTTATTTTATCATTTGCACACGCACGCCCACATAAA [CACACA_site353]”, the “gcPBM binding intensity (ln)” value was 10.6.

Take “TATATGCCTATAAGAAGTACTGTGTAATGTAATATA [XGTACX_site8089]”: the “gcPBM binding intensity (ln)” value is 6.67.

On to “AGATAAAATATATATGCACACACATATATATTTCAT [CACACA_site9183]”, for which the “gcPBM binding intensity (ln)” value turned out to be 9.16.
